From PubChem
An excerpt weighted towards active compounds, which were near 19% of everything screened.
DT40 TDP1 CPT = DT40-hTDP1 cell growth loss with CPT. chicken DT40 Tdp1-/-;hTDP1 cells + 20 nM CPT, ATP luminescence, 48 h. Potency, µM (top dose mostly 46.2 µM), for the others: at the highest dose activity change, negative = growth inhibition, usual class: inhibitors. 420,000 compounds, 12% hits. AID 686979; further: potency means the concentration at half of the fitted maximal effect; nearly all actives have a fitted effect of over 55% in size
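Chicken DT40 Tdp1-/- cells stably complemented with human TDP1 were seeded at 400 cells/well in medium containing 20 nM camptothecin, exposed to pin-transferred compounds, and grown at 37 °C for at least 48 hr. Viability was read as ATP luminescence.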
HT1080 IDH1KD tx = kills HT-1080 cells with IDH1 knockdown; HT-1080 IDH1 knockdown viability, ATP luminescence, 48 h; Potency, µM (titrated, usually from 46.1 µM), for the others: at the highest dose activity, negative = toxicity, actives largely listed as cytotoxic; 360,000 compounds, 2% hits; AID 686971;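 further: potency means the concentration at half of the fitted maximal effect; 0% = DMSO wells and -100% = cell-free medium wells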
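Cytotoxicity counter-line: IDH1KD HT-1080, 48 h, CellTiter-Glo. Curves classed by r2, magnitude and activity.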
TDP1 cell noCPT = qHTS for Inhibitors of human tyrosyl-DNA phosphodiesterase 1 (TDP1): qHTS in cells in absence of CPT; DT40 Tdp1-/- hTDP1 cells, no CPT, ATP luminescence, 48 h; Potency, µM (top dose mostly 46.2 µM), for inactives: top-dose activity change, negative = growth inhibition, hits mostly inhibitors; 420,000 compounds, 15% hits; further: potency means the concentration at half of the fitted maximal effect; nearly all actives have a fitted effect of over 55% in size
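Chicken DT40 Tdp1-/- cells complemented with human TDP1, screened without camptothecin (DMSO vehicle only), 400 cells/well. Compounds pin-transferred, cells incubated at 37 °C for at least 48 hr. Growth read as ATP-dependent luminescence (CellTiter-Glo, 30 min at RT).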
IL1B secr inh = inhibitors of inflammasome signaling (IL-1 beta secretion); AID 743279; THP-1 LPS/ATP IL-1B secretion, AlphaLISA, 16 h; stronger effect = lower value; activity change, % at 57.5 µM; 360,000 compounds, 4.7% hits; in the data active means activity change below about -50%; inconclusive means mostly about -30% to -49%
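Secreted IL-1B measured by AlphaLISA bead assay after 16 h compound exposure of THP-1 cells; compounds (final up to 57.5 uM) added 1 h before LPS (250 ng/mL) and ATP (1.25 mM) stimulation; lower signal means less secretion.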
HT1080NT lethal = kills 2HG-producing HT-1080-NT fibrosarcoma cells. AID 686970. 360,000 compounds, 1.6% hits. Potency, µM (highest dose often 46.1 µM), inactives show at the top dose activity, negative = less viability, most hits filed as cytotoxic. HT-1080-NT fibrosarcoma viability, CellTiter-Glo ATP luminescence, 48 h;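 further: NT is the 2HG producing partner of a matched IDH1 knockdown line; potency means the concentration at half of the fitted maximal effect; 0% = DMSO-treated cells and -100% = media-only wells without cells; nearly all actives have a fitted effect of over 55% in size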
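Compounds were tested in concentration-response format on HT-1080-NT cells for 48 hours at 37 degrees C. Cell viability came from CellTiter-Glo luminescence; curves were classified by r2, response magnitude and activity.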
Numbers without * were called inactive; ? = inconclusive; / = no result given; [ ] = dose if it differs, or a comment. Unless noted, the call rests on the fitted dose curve; in most records, active means well fitted curve in the direction sought with a large enough effect; inconclusive means small, poorly fitted or top-dose-only effect, or another doubt; inactive means no such curve, though single readings can be large; an effect the other way counts as inactive or inconclusive. Unless noted, on the % scale 0 is the no-effect control and ±100 the full control effect.

SMILES | DT40 TDP1 CPT | HT1080 IDH1KD tx | TDP1 cell noCPT | IL1B secr inh | HT1080NT lethal
O=C(CSCc1ccc(F)cc1)N1CCN(c2ccccc2)CC1 | ? | -9.2% | ? | -15.6 | 4.0%
CC(C)(C)c1ccc(CC(=O)N2CCC2(C)C(=O)NS(=O)(=O)c2cccs2)cc1 (stereo not drawn) | 0.7% | 5.8% | 3.3% | 0.0 | -0.1%
CC(C)c1ccc(CN(Cc2ccco2)c2cnc(S(C)(=O)=O)nc2C(=O)Nc2ccccc2)cc1 | 18.4µM* | / | 11.6µM* | / | /
COc1ccc(CNC(=O)c2cccc(S(=O)(=O)N3CCN(C)CC3)c2)cc1 | 12.6% | ? | -7.6% | 17.4 | 0.1%
COc1ccccc1-c1cc2nc(-c3ccccc3)cc(N3CCN(C(=O)c4ccoc4)CC3)n2n1 | 9.2µM* | -26.7% | 5.17µM* | 10.5 | -10.8%
COc1ccc(N2C(=O)CSC(c3ccccc3)C2=O)cc1 (stereo not drawn) | 1.1% | -5.1% | 1.2% | 17.5 | 2.9%
CC1(C)CC(=O)C2=C(C1)N=C1c3ccccc3C(=O)C1C2c1ccc(Cl)cc1 (stereo not drawn) | ? | ? | ? | -59.5* | ?
Cc1cccc(C)c1-n1nnnc1-c1nc2cc3ccccc3cc2[nH]c1=O | 0.517µM* | 0.366µM* | 0.731µM* | 8.2 | 0.651µM*
COc1cc(/C(C)=N\NC(N)=S)cc(OC)c1OC | -6.1% | 18.1% | 5.1% | 2.4 | 2.4%
Cc1cc(C)n(-c2ccc(C(=O)Nc3ccc(C)c(S(=O)(=O)N4CCOCC4)c3)cc2)n1 | ? | ? | 16.4µM* | -87.8* | ?
CCCc1nn2c(=O)cc(COC(=O)c3cccc(NC(=O)COc4ccccc4C)c3)nc2s1 | ? | / | 18.4µM* | / | /
COc1ccc(N2CCN(C(=O)CSc3ccc(C)cc3)CC2)cc1 | -3.5% | 10.6% | ? | -14.8 | 20.8%
COc1ccccc1Nc1c2c(nc3ccc(N)cc13)CCCC2 | 16.4µM* | -0.8% | 20.6µM* | -12.0 | 2.0%
OCCC#Cc1ccc(CN2CCN(CCc3ccccc3)C(CCO)C2)cc1 (stereo not drawn) | 3.7% | -3.6% | -1.9% | 6.9 | 8.4%
CC1=C(C(=O)N(C(C)C)C(C)C)CC(CC(=O)NCc2ccco2)C(=O)N1CCC1=CCCCC1 (stereo not drawn) | ? | -8.9% | ? | -18.0 | 16.1%
CC(C)(C)[C@H]1C=C(C(=O)N2CCN(Cc3ccc4c(c3)OCO4)CC2)O[C@@H](OCc2ccc(CO)cc2)C1 | 20.6µM* | -22.1% | 18.4µM* | -61.3* | -17.5%
COc1ccc(/C=N/NC(=O)CCn2cnc(-c3ccccc3)c2-c2ccccc2)cc1OC | 5.17µM* | 8.2µM* | 6.51µM* | 16.3 | 9.2µM*
Cc1nc([N+](=O)[O-])c(Br)n1Cc1ccccc1 | 5.17µM* | ? | 6.51µM* | -10.2 | ?
Cc1ccc(-n2ncc3c(=O)n(Cc4ccccc4C)cnc32)cc1C | -8.1% | / | ? | / | /
CC1(C)C(=O)Nc2ccccc2N1C(=O)Cn1ncc(Cl)c(Cl)c1=O | 23.1µM* | -25.2% | 23.1µM* | -99.0* | -10.2%
CCOc1ccc(C2c3c(oc4ccc(C)cc4c3=O)C(=O)N2c2nc(C)c(C)s2)cc1OC (stereo not drawn) | ? | / | 7.31µM* | / | /
CC(/C=N/NC(=O)c1nnn(-c2nonc2N)c1CN1CCCCC1)=C\c1ccccc1 | ? | ? | ? | -6.7 | ?
COc1ccc2cc(C(=O)C3CCCN(C(=O)CSc4nnc(C)o4)C3)ccc2c1 (stereo not drawn) | 18.4µM* | ? | 20.6µM* | -21.5 | -45.8%
CCOC(=O)c1c(C2COc3ccccc3O2)csc1NC(=O)c1ccco1 (stereo not drawn) | 14.1µM* | 1.9% | 11.2µM* | -54.1* | 23.5%
COc1ccccc1C1CN(Cc2cccc3nccnc23)Cc2ccccc2O1 (stereo not drawn) | -10.8%[9.04 µM] | / | -5.7% | / | /
SMILES | DT40 TDP1 CPT | HT1080 IDH1KD tx | TDP1 cell noCPT | IL1B secr inh | HT1080NT lethal
Cc1ccc(/C=N/NC(=S)N2CCOCC2)cc1 | -12.4% | -2.2% | -22.7% | 1.1 | 5.9%
COc1cccc(-c2cc(C(=O)NCc3ccco3)no2)c1 | 5.2% | -4.6% | -22.8% | -11.2 | -0.1%
COc1ccc(-c2ccc(C(=O)NCc3ccccc3)c3occc23)c(C)c1 | 23.1µM* | ? | ? | ? | ?
CN(N=O)c1ccc(/C=C/c2ccnc3ccccc23)cc1 | 7.94µM* | / | 5.62µM* | / | /
O=C(Nc1ccccc1)c1ccc(NCCc2ccccc2)c([N+](=O)[O-])c1 | 6.2% | -9.7% | -2.0% | 0.0 | -12.7%
COc1ccc2[nH]c3c(c2c1)CCN1C(=O)N([C@@H](C)C(=O)NCCc2ccc(F)cc2)C(=O)[C@]31C | 23.1µM* | -0.7% | 7.31µM* | -23.1 | -3.7%
CC(C)CC(=O)c1c[nH]c(C(=O)NCCCn2ccnc2)c1 | 7.6% | 1.7% | 0.2% | 24.4 | 18.4%
CCN(CC(=O)Nc1c(F)cccc1F)C(=O)c1nc2nccc(C)n2n1 | -22.4% | -1.9% | 12.0% | 0.0 | -15.0%[9.24 µM]
COc1cccc2cc(C(=O)NCc3ccc(Cl)cc3)c(=O)oc12 | 2.6% | 0.3% | ? | 4.3 | 0.7%
COc1cccc(-c2cc(C(=O)Nc3ccncc3)c3ccccc3n2)c1 | ? | -28.9% | 16.4µM* | -11.3 | -26.4%
COc1ccc(NC(=O)CSc2nnc(CN3CCOCC3)n2C)cc1Cl | -8.4% | -3.8% | 9.8% | 0.0 | 0.4%
O=C(NNC(=S)Nc1ccc(F)c(Cl)c1)c1ccccc1Br | ? | ? | ? | -61.7* | ?
